Experiment [1] is described as follows: NCI Yeast Anticancer Drug Screen. Data for the rad50 strain (AID 155).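 Note: 0% = growth of vehicle-only cultures of the same strain.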 To be noted: S. cerevisiae rad50 strain growth inhibition, hits give high values. The gist of the method: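 Cells are treated with compound, grown, and their growth is then scored against vehicle-only cultures of the same repair-deficient yeast strain.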
A short description of experiment [2]: NCI Yeast Anticancer Drug Screen. Data for the mec2-1 strain (AID 157). Conditions: S. cerevisiae mec2-1 strain, hits give high values. The gist of the method:
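Growth inhibition is read against vehicle-treated controls after compound exposure of the mec2-1 yeast strain, which is defective in DNA damage repair or cell cycle control.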

Experiment [3] can be described thus: NCI Yeast Anticancer Drug Screen. Data for the sgs1 mgt1 strain (AID 161).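 Note: 0% = growth of cultures given vehicle only.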 Conditions: S. cerevisiae sgs1 mgt1 strain, hits give high values. Summed up: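 Yeast cells carrying a defined DNA-repair defect were exposed to test compounds. Growth inhibition was measured relative to vehicle-treated controls.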
Experiment [4] is described as follows: NCI Yeast Anticancer Drug Screen. Data for the cln2 rad14 strain (AID 165).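 Note: 0% = growth equal to vehicle treated cultures.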 To be noted: S. cerevisiae cln2 rad14 strain, hits give high values. Summed up: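 Growth inhibition, relative to vehicle-treated controls, is the read-out. The test organism is a yeast strain with defined genetic alterations, cln2 rad14.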
A short description of experiment [5]: NCI Yeast Anticancer Drug Screen. Data for the bub3 strain (AID 167). To be noted: S. cerevisiae bub3 mutant strain, hits give high values. Summed up: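 Part of a panel of yeast mutants defective in DNA damage repair or cell cycle regulation. Each strain is grown with compound, and inhibition is calculated relative to solvent-treated cultures.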
The nature of experiment [6]: NCI Yeast Anticancer Drug Screen. Data for the mlh1 rad18 strain (AID 175). To be noted: S. cerevisiae mlh1 rad18 strain growth inhibition, hits give high values. Summed up:
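Cells of a genetically altered yeast strain, deficient in DNA damage repair, were treated with compound. Their growth was then compared with that of vehicle-treated cultures to give inhibition.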

The mark [7] stands for this setting: at 5.0 µM (retest, dose inferred, filed as 0.5).
Setting [8] is: at 50.0 µM (retest, dose inferred, filed as 5.0).

Compounds without any hit were thinned out: in the full panel of roughly 79,000, 15% have a hit. Unmarked numbers belong to inactive results. Activity calls are given as the source filed them. Cut-off read from the data, not from the text of the source: active = growth inhibition above about 70%; inactive = the rest.

Consider `CCCCCCCOC(=O)CSC#N`, for which the growth inhibition in experiment [1] (setting [7]) was 61%; in experiment [1] (setting [8]) it was 99% (active); in experiment [1] (at 50.0 µM), 99.2% (active); in experiment [2] (setting [7]), 52%; in experiment [2] (setting [8]), 99% (active); in experiment [2] (at 50.0 µM) it was 99.3% (active). For the same compound, the growth inhibition in experiment [3] (setting [7]) is 95% (active); in experiment [3] (setting [8]) it was 99% (active); in experiment [3] (at 50.0 µM) it was 99% (active); in experiment [4] (setting [7]) it was 29%; in experiment [4] (setting [8]), 99% (active); in experiment [4] (at 50.0 µM), 98.5% (active). For the same compound, the growth inhibition in experiment [5] (setting [7]) is 86% (active); in experiment [5] (setting [8]) it was 99% (active); in experiment [5] (at 50.0 µM), 99.3% (active); in experiment [6] (setting [7]), 90% (active); in experiment [6] (setting [8]), 98% (active); in experiment [6] (at 50.0 µM), 99.3% (active).
Regarding `COc1ccc(NC(=O)CC(=O)n2nc(-c3ccccc3)c(N=Nc3ccc(C)cc3)c2-c2ccccc2)cc1`, the growth inhibition in experiment [1] (setting [7]) was 34%; in experiment [1] (setting [8]), 34%; in experiment [1] (at 50.0 µM), 36.9%; in experiment [2] (setting [7]), 28%; in experiment [2] (setting [8]) it was 28%; in experiment [2] (at 50.0 µM), 5.95%. The growth inhibition in experiment [3] (setting [7]) was 19%; in experiment [3] (setting [8]), 19%; in experiment [3] (at 50.0 µM), -6.65%; in experiment [4] (setting [7]) it was 20%; in experiment [4] (setting [8]), 20%; in experiment [4] (at 50.0 µM), 21%. The growth inhibition in experiment [5] (setting [7]) was 27%; in experiment [5] (setting [8]), 27%; in experiment [5] (at 50.0 µM), 35.1%; in experiment [6] (setting [7]), 36%; in experiment [6] (setting [8]), 36%; in experiment [6] (at 50.0 µM) it was -3.75%.
`Cc1ccc(S(=O)(=O)OCCc2ccc(Cl)cc2)cc1`: the growth inhibition was -10% in experiment [1] (setting [7]); -21% in experiment [1] (setting [8]); -19.6% in experiment [1] (at 50.0 µM); -11% in experiment [2] (setting [7]); -13% in experiment [2] (setting [8]); -10.3% in experiment [2] (at 50.0 µM). Moreover, the growth inhibition in experiment [3] (setting [7]) was -6%; in experiment [3] (setting [8]), 41%; in experiment [3] (at 50.0 µM), -10.4%; in experiment [4] (setting [7]), -15%; in experiment [4] (setting [8]) it was -20%; in experiment [4] (at 50.0 µM) it was -16.5%. In addition, the growth inhibition was 9% in experiment [5] (setting [7]); 22% in experiment [5] (setting [8]); 71.2% (active) in experiment [5] (at 50.0 µM); -14% in experiment [6] (setting [7]); -12% in experiment [6] (setting [8]); -7.75% in experiment [6] (at 50.0 µM).
As for `COC(=O)C1=C(C)NC(C)=C([N+](=O)[O-])C1c1cccc(N=O)c1` (configuration not stated), the growth inhibition was 22% in experiment [1] (setting [7]); 68% in experiment [1] (setting [8]); 74.2% (active) in experiment [1] (at 50.0 µM); 16% in experiment [2] (setting [7]); 98% (active) in experiment [2] (setting [8]); 72.1% (active) in experiment [2] (at 50.0 µM). Also, the growth inhibition is 27% in experiment [3] (setting [7]); 86% (active) in experiment [3] (setting [8]); 89.8% (active) in experiment [3] (at 50.0 µM); 28% in experiment [4] (setting [7]); 45% in experiment [4] (setting [8]); 57.2% in experiment [4] (at 50.0 µM). The growth inhibition was 26% in experiment [5] (setting [7]); 93% (active) in experiment [5] (setting [8]); 90.2% (active) in experiment [5] (at 50.0 µM); 33% in experiment [6] (setting [7]); 97% (active) in experiment [6] (setting [8]); 84.4% (active) in experiment [6] (at 50.0 µM).
For `O=C1OC(c2ccccc2)(c2ccc(-c3ccccc3O)cc2)c2ccccc21` (configuration not stated), the growth inhibition in experiment [1] (setting [7]) was 87% (active); in experiment [1] (setting [8]), 90% (active); in experiment [1] (at 50.0 µM) it was 94.2% (active); in experiment [2] (setting [7]), 71% (active); in experiment [2] (setting [8]) it was 92% (active); in experiment [2] (at 50.0 µM) it was 95.1% (active). The growth inhibition in experiment [3] (setting [7]) was 89% (active); in experiment [3] (setting [8]) it was 93% (active); in experiment [3] (at 50.0 µM), 93% (active); in experiment [4] (setting [7]) it was 60%; in experiment [4] (setting [8]), 90% (active); in experiment [4] (at 50.0 µM), 92.9% (active). For the same compound, the growth inhibition in experiment [5] (setting [7]) is 61%; in experiment [5] (setting [8]), 90% (active); in experiment [5] (at 50.0 µM) it was 95.1% (active); in experiment [6] (setting [7]), 92% (active); in experiment [6] (setting [8]), 91% (active); in experiment [6] (at 50.0 µM), 93.5% (active).
For the compound `Cc1ccc(NNC2=NC(=S)NC(=O)C2)cc1`, the growth inhibition in experiment [1] (setting [7]) was 12%; in experiment [1] (setting [8]), 97% (active); in experiment [1] (at 50.0 µM), 97.5% (active); in experiment [2] (setting [7]), 8%; in experiment [2] (setting [8]), 98% (active); in experiment [2] (at 50.0 µM) it was 96.9% (active). The growth inhibition in experiment [3] (setting [7]) is 18%; in experiment [3] (setting [8]), 97% (active); in experiment [3] (at 50.0 µM) it was 80.6% (active); in experiment [4] (setting [7]), -8%; in experiment [4] (setting [8]), 95% (active); in experiment [4] (at 50.0 µM), 84.8% (active). In addition, the growth inhibition in experiment [5] (setting [7]) is 9%; in experiment [5] (setting [8]), 97% (active); in experiment [5] (at 50.0 µM), 97.8% (active); in experiment [6] (setting [7]), 18%; in experiment [6] (setting [8]), 97% (active); in experiment [6] (at 50.0 µM), 98.3% (active).
On to `O=[N+]([O-])c1cccc2c(O)cccc12`, for which the growth inhibition was 3% in experiment [1] (setting [7]); 58% in experiment [1] (setting [8]); 59% in experiment [1] (at 50.0 µM); 0% in experiment [2] (setting [7]); 35% in experiment [2] (setting [8]); 33.4% in experiment [2] (at 50.0 µM). Moreover, the growth inhibition in experiment [3] (setting [7]) was -2%; in experiment [3] (setting [8]) it was 31%; in experiment [3] (at 50.0 µM) it was 39.1%; in experiment [4] (setting [7]) it was -3%; in experiment [4] (setting [8]), 30%; in experiment [4] (at 50.0 µM) it was 33.8%. For the same compound, the growth inhibition was -1% in experiment [5] (setting [7]); 65% in experiment [5] (setting [8]); 47.2% in experiment [5] (at 50.0 µM); 0% in experiment [6] (setting [7]); 43% in experiment [6] (setting [8]); 73.5% (active) in experiment [6] (at 50.0 µM).
Take `N#Cc1c(-c2ccc(Cl)cc2)c2c(n(C3OC(CO)C(O)C(O)C3O)c1=S)CCCC2` (configuration not stated): the growth inhibition in experiment [1] (setting [7]) is -3%; in experiment [1] (setting [8]), 88% (active); in experiment [1] (at 50.0 µM), 9.95%; in experiment [2] (setting [7]), -2%; in experiment [2] (setting [8]), 77% (active); in experiment [2] (at 50.0 µM), 10.5%. Further, the growth inhibition in experiment [3] (setting [7]) is -1%; in experiment [3] (setting [8]), 96% (active); in experiment [3] (at 50.0 µM), -8.85%; in experiment [4] (setting [7]), 3%; in experiment [4] (setting [8]) it was 86% (active); in experiment [4] (at 50.0 µM) it was 31.2%. For the same compound, the growth inhibition in experiment [5] (setting [7]) is 3%; in experiment [5] (setting [8]), 96% (active); in experiment [5] (at 50.0 µM), 1%; in experiment [6] (setting [7]), -2%; in experiment [6] (setting [8]), 96% (active); in experiment [6] (at 50.0 µM), 14.9%.
With `COc1ccc(CN2CCCN(Cc3ccc(OC)cc3OC)C2c2cc(Cl)ccc2O)c(OC)c1`, the growth inhibition in experiment [1] (setting [7]) was 7%; in experiment [1] (setting [8]) it was 87% (active); in experiment [1] (at 50.0 µM), 40.6%; in experiment [2] (setting [7]), 19%; in experiment [2] (setting [8]), 98% (active); in experiment [2] (at 50.0 µM), 51.4%. Further, the growth inhibition in experiment [3] (setting [7]) was 2%; in experiment [3] (setting [8]), 88% (active); in experiment [3] (at 50.0 µM), 32.8%; in experiment [4] (setting [7]) it was 0%; in experiment [4] (setting [8]), 50%; in experiment [4] (at 50.0 µM) it was 15.7%. Moreover, the growth inhibition in experiment [5] (setting [7]) was -1%; in experiment [5] (setting [8]) it was 91% (active); in experiment [5] (at 50.0 µM), 5.1%; in experiment [6] (setting [7]), 17%; in experiment [6] (setting [8]), 97% (active); in experiment [6] (at 50.0 µM) it was 42%.

The values above are taken from PubChem BioAssay (NCI).
